{"source": "ChEMBL document CHEMBL1961873", "about": "“Compounds: GSK PKIS; Assays: Nanosyn kinase panel” (2012);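 note: mean percent inhibition of ITK from the GSK PKIS screen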", "data": [{"target": "T1, Tyrosine-protein kinase ITK/TSK (Homo sapiens) (UniProt Q08881)", "T1 sequence (whole entry)": "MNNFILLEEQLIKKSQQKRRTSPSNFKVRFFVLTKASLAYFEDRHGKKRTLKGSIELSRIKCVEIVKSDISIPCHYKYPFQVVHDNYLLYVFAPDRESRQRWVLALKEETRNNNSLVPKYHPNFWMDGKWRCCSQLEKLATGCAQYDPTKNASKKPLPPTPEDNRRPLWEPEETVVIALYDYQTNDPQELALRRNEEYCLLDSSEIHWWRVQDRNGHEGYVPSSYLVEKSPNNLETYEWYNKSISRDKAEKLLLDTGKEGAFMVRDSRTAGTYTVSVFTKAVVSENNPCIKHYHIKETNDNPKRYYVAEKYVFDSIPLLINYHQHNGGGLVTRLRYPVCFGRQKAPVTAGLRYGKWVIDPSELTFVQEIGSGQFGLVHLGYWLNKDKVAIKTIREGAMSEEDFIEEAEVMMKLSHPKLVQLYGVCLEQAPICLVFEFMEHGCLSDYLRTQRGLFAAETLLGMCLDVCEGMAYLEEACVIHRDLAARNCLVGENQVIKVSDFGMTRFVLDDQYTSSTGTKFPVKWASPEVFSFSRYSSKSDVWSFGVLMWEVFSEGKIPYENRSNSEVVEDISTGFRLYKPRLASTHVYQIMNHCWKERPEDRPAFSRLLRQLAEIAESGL", "details": "at 0.1 µM", "units": {"inhibition": "%"}, "values": [{"compound": "COc1ccc(CNC(=O)c2ccc(-c3cc(-c4nnc(C)o4)ccc3C)cc2)cc1", "inhibition": 2.25}, {"compound": "Fc1ccc(-c2cc(-c3c[nH]nc3-c3ccccn3)ccn2)cc1", "inhibition": 0.99}, {"compound": "CS(=O)(=O)CCNCc1ccc(-c2ccc3ncnc(Nc4ccc(OCc5ccccc5)c(C(F)(F)F)c4)c3c2)o1", "inhibition": 0.4}, {"compound": "COc1ccc2c(-c3ccnc(Nc4cccc(OC(F)(F)F)c4)n3)cnn2n1", "inhibition": 1.46}, {"compound": "c1ccc(-c2nc3n(c2-c2ccc4c(c2)OCO4)CCC3)nc1", "inhibition": 0.42}, {"compound": "COc1ccc(-c2cc(-c3c[nH]nc3-c3ccccn3)ccn2)cc1", "inhibition": 1.28}, {"compound": "COc1ccc(-c2cc3c(N)ncnc3o2)cc1", "inhibition": -0.48}, {"compound": "FC(F)(F)c1cccc(-c2nn3ncccc3c2-c2ccnc(Nc3ccc4c(c3)OCCO4)n2)c1", "inhibition": 0.97}, {"compound": "N#Cc1c(NC(=O)CN2CCOCC2)sc2c1CCCC2", "inhibition": 1.1}, {"compound": "COC(=O)Nc1nc2ccc(Oc3ccc(NC(=O)Nc4cccc(Cl)c4)cc3)cc2[nH]1", "inhibition": 0.74}, {"compound": "CN1CCC(n2cnc(-c3ccc(F)cc3)c2-c2ccnc(Nc3ccccc3)n2)CC1", "inhibition": 0.83}, {"compound": "Clc1ccc(-c2nn3ncccc3c2-c2ccnc(Nc3ccccc3)n2)cc1", "inhibition": 1.38}, {"compound": "COc1ccc(-c2nn3ncccc3c2-c2ccnc(Nc3ccc4c(c3)OCCO4)n2)cc1", "inhibition": -1.45}, {"compound": "Nc1nc(-c2ccc(F)cc2)c(-c2ccc3ncccc3n2)s1", "inhibition": 2.58}, {"compound": "COc1ccc2[nH]c3c4[nH]c5ccc(OC)cc5c4c4c(c3c2c1)C(=O)NC4=O", "inhibition": 1.85}, {"compound": "Cc1ccc(O)cc1Nc1ccnc2cc(-c3ccccn3)ccc12", "inhibition": 1.62}, {"compound": "NS(=O)(=O)c1ccc(N/N=C2\\C(=O)Nc3ccc4ncccc4c32)cc1", "inhibition": 2.75}]}]}
